# Where two headings read alike, the source gives them in different places.
# What was measured:
# DAPK1 = settings: concentration: 1 μM, replicates: in singlicate; n = 1
# DAPK2 = settings: concentration: 1 μM, replicates: in singlicate; n = 1
# DAPK3 = settings: concentration: 1 μM, replicates: in singlicate; n = 1
# DCAMKL1 = system: T1, DCAMKL1; settings: concentration: 1 μM, replicates: in singlicate; n = 1
# T1 construct: gene DCLK1
# DCAMKL2 = system: T2, DCAMKL2; settings: concentration: 1 μM, replicates: in singlicate; n = 1
# T2 construct: gene DCLK2
# DCAMKL3 = system: T3, DCAMKL3; settings: concentration: 1 μM, replicates: in singlicate; n = 1
# T3 construct: gene DCLK3
# DDR1 = settings: concentration: 1 μM, replicates: in singlicate; n = 1
# DDR2 = settings: concentration: 1 μM, replicates: in singlicate; n = 1
# DLK = system: T4, DLK; settings: concentration: 1 μM, replicates: in singlicate; n = 1
# T4 construct: gene MAP3K12
# DMPK2 = system: T5, DMPK2; settings: concentration: 1 μM, replicates: in singlicate; n = 1
# T5 construct: gene CDC42BPG
# DMPK = settings: concentration: 1 μM, replicates: in singlicate; n = 1
# DRAK1 = system: T6, DRAK1; settings: concentration: 1 μM, replicates: in singlicate; n = 1
# T6 construct: gene STK17A
# DRAK2 = system: T7, DRAK2; settings: concentration: 1 μM, replicates: in singlicate; n = 1
# T7 construct: gene STK17B
# DYRK1A = settings: concentration: 1 μM, replicates: in singlicate; n = 1
# DYRK1B = settings: n = 1
# DYRK2 = settings: concentration: 1 μM, replicates: in singlicate; n = 1
# EGFR = settings: concentration: 1 μM, replicates: in singlicate; n = 1
# EIF2AK1 = settings: concentration: 1 μM, replicates: in singlicate; n = 1
# EPHA1 = settings: concentration: 1 μM, replicates: in singlicate; n = 1
# EPHA2 = settings: concentration: 1 μM, replicates: in singlicate; n = 1
# [1] = concentration: 1 μM, replicates: in singlicate
# 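Further: KINOMEscan kinase panel screen.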
smiles,measurement,setting,value
Cl.Nc1ncnc2occ(-c3ccc(NC(=O)Nc4cc(C(F)(F)F)ccc4F)cc3)c12 [SB-707548],%Inh,DAPK1,24%
same,%Inh,DAPK2,14%
same,%Inh,DAPK3,14%
same,%Inh,DCAMKL1,17%
same,%Inh,DCAMKL2,4%
same,%Inh,DCAMKL3,0%
same,%Inh,DDR1,100%
same,%Inh,DDR2,98.3%
same,%Inh,DLK,21%
same,%Inh,DMPK2,24%
same,%Inh,DMPK,0%
same,%Inh,DRAK1,0%
same,%Inh,DRAK2,0%
same,%Inh,DYRK1A,0%
same,%Inh,DYRK1B; [1],0%
same,%Inh,DYRK2,14%
same,%Inh,EGFR,30%
same,%Inh,EIF2AK1,0%
same,%Inh,EPHA1,79%
same,%Inh,EPHA2,97.5%
NS(=O)(=O)CCc1cccc(Nc2nccc(-c3c(-c4cccc(NC(=O)c5c(F)cccc5F)c4)nn4ccccc34)n2)c1 [GSK336735],%Inh,DAPK1,0%
same,%Inh,DAPK2,0%
same,%Inh,DAPK3,0%
same,%Inh,DCAMKL1,13%
same,%Inh,DCAMKL2,23%
same,%Inh,DCAMKL3,15%
same,%Inh,DDR1,100%
same,%Inh,DDR2,94.9%
same,%Inh,DLK,59%
same,%Inh,DMPK2,100%
same,%Inh,DMPK,11%
same,%Inh,DRAK1,4%
same,%Inh,DRAK2,12%
same,%Inh,DYRK1A,20%
same,%Inh,DYRK1B; [1],0%
same,%Inh,DYRK2,12%
same,%Inh,EGFR,100%
same,%Inh,EIF2AK1,0%
same,%Inh,EPHA1,69%
same,%Inh,EPHA2,71%
COc1cc2c(cc1OC[C@@H](O)CO)ncc1c3ccc(C#N)cc3[nH]c21,%Inh,DAPK1,6%
same,%Inh,DAPK2,6%
same,%Inh,DAPK3,13%
same,%Inh,DCAMKL1,0%
same,%Inh,DCAMKL2,0%
same,%Inh,DCAMKL3,34%
same,%Inh,DDR1,0%
same,%Inh,DDR2,0%
same,%Inh,DLK,65%
same,%Inh,DMPK2,0%
same,%Inh,DMPK,0%
same,%Inh,DRAK1,98.7%
same,%Inh,DRAK2,99.7%
same,%Inh,DYRK1A,99%
same,%Inh,DYRK1B; [1],83%
same,%Inh,DYRK2,86%
same,%Inh,EGFR,0%
same,%Inh,EIF2AK1,0%
same,%Inh,EPHA1,4%
same,%Inh,EPHA2,0%
O=C(Nc1n[nH]c2cc(-c3cccc(F)c3)ccc12)C1CC1 [SB-735464],%Inh,DAPK1,1%
same,%Inh,DAPK2,11%
same,%Inh,DAPK3,0%
same,%Inh,DCAMKL1,11%
same,%Inh,DCAMKL2,0%
same,%Inh,DCAMKL3,0%
same,%Inh,DDR1,4%
same,%Inh,DDR2,8%
same,%Inh,DLK,0%
same,%Inh,DMPK2,0%
same,%Inh,DMPK,0%
same,%Inh,DRAK1,7%
same,%Inh,DRAK2,0%
same,%Inh,DYRK1A,10%
same,%Inh,DYRK1B; [1],0%
same,%Inh,DYRK2,16%
same,%Inh,EGFR,0%
same,%Inh,EIF2AK1,0%
same,%Inh,EPHA1,25%
same,%Inh,EPHA2,0%
Fc1ccc(-c2ncn(CCCN3CCOCC3)c2-c2ccccn2)cc1 [SB-211742],%Inh,DAPK1,17%
same,%Inh,DAPK2,0%
same,%Inh,DAPK3,10%
same,%Inh,DCAMKL1,12%
same,%Inh,DCAMKL2,0%
same,%Inh,DCAMKL3,12%
same,%Inh,DDR1,0%
same,%Inh,DDR2,27%
same,%Inh,DLK,20%
same,%Inh,DMPK2,0%
same,%Inh,DMPK,17%
same,%Inh,DRAK1,0%
same,%Inh,DRAK2,0%
same,%Inh,DYRK1A,11%
same,%Inh,DYRK1B; [1],37%
same,%Inh,DYRK2,5%
same,%Inh,EGFR,12%
same,%Inh,EIF2AK1,0%
same,%Inh,EPHA1,17%
same,%Inh,EPHA2,31%
COc1ccc(Nc2nccc(N3CCC(NC(=O)Nc4cccc(C(C)=O)c4)C3)n2)cc1 (centres unmarked) [GSK1379731],%Inh,DAPK1,0%
same,%Inh,DAPK2,0%
same,%Inh,DAPK3,0%
same,%Inh,DCAMKL1,0%
same,%Inh,DCAMKL2,0%
same,%Inh,DCAMKL3,0%
same,%Inh,DDR1,12%
same,%Inh,DDR2,14%
same,%Inh,DLK,0%
same,%Inh,DMPK2,2%
same,%Inh,DMPK,0%
same,%Inh,DRAK1,0%
same,%Inh,DRAK2,0%
same,%Inh,DYRK1A,23%
same,%Inh,DYRK1B; [1],0%
same,%Inh,DYRK2,0%
same,%Inh,EGFR,15%
same,%Inh,EIF2AK1,0%
same,%Inh,EPHA1,2%
same,%Inh,EPHA2,4%
O=C(NCCNc1ccnc(Nc2ccc(F)cc2)n1)c1cc2ccccc2s1 [GSK1379874],%Inh,DAPK1,0%
same,%Inh,DAPK2,0%
same,%Inh,DAPK3,0%
same,%Inh,DCAMKL1,0%
same,%Inh,DCAMKL2,0%
same,%Inh,DCAMKL3,0%
same,%Inh,DDR1,0%
same,%Inh,DDR2,1%
same,%Inh,DLK,33%
same,%Inh,DMPK2,0%
same,%Inh,DMPK,0%
same,%Inh,DRAK1,8%
same,%Inh,DRAK2,33%
same,%Inh,DYRK1A,2%
same,%Inh,DYRK1B; [1],17%
same,%Inh,DYRK2,15%
same,%Inh,EGFR,23%
same,%Inh,EIF2AK1,0%
same,%Inh,EPHA1,10%
same,%Inh,EPHA2,30%
O=C(Nc1cccc(-c2nn3ncccc3c2-c2ccnc(Nc3cccc(C(F)(F)F)c3)n2)c1)c1c(F)cccc1F [GSK299495],%Inh,DAPK1,0%
same,%Inh,DAPK2,0%
same,%Inh,DAPK3,1%
same,%Inh,DCAMKL1,13%
same,%Inh,DCAMKL2,0%
same,%Inh,DCAMKL3,4%
same,%Inh,DDR1,100%
same,%Inh,DDR2,56%
same,%Inh,DLK,41%
same,%Inh,DMPK2,92.6%
same,%Inh,DMPK,0%
same,%Inh,DRAK1,4%
same,%Inh,DRAK2,0%
same,%Inh,DYRK1A,14%
same,%Inh,DYRK1B; [1],0%
same,%Inh,DYRK2,0%
same,%Inh,EGFR,99.1%
same,%Inh,EIF2AK1,18%
same,%Inh,EPHA1,41%
same,%Inh,EPHA2,0%
O=c1cc(N2CCOCC2)nc2n(Cc3cccc(F)c3)ccn12 [GSK2297430],%Inh,DAPK1,0%
same,%Inh,DAPK2,0%
same,%Inh,DAPK3,0%
same,%Inh,DCAMKL1,0%
same,%Inh,DCAMKL2,0%
same,%Inh,DCAMKL3,2%
same,%Inh,DDR1,0%
same,%Inh,DDR2,1%
same,%Inh,DLK,23%
same,%Inh,DMPK2,4%
same,%Inh,DMPK,12%
same,%Inh,DRAK1,5%
same,%Inh,DRAK2,0%
same,%Inh,DYRK1A,26%
same,%Inh,DYRK1B; [1],0%
same,%Inh,DYRK2,5%
same,%Inh,EGFR,32%
same,%Inh,EIF2AK1,0%
same,%Inh,EPHA1,14%
same,%Inh,EPHA2,9%
O=c1cc(N2CCOCC2)nc2n(Cc3cccc(Cl)c3Cl)c(C3CC3)nn12 [GSK2358994],%Inh,DAPK1,26%
same,%Inh,DAPK2,12%
same,%Inh,DAPK3,6%
same,%Inh,DCAMKL1,0%
same,%Inh,DCAMKL2,7%
same,%Inh,DCAMKL3,17%
same,%Inh,DDR1,21%
same,%Inh,DDR2,0%
same,%Inh,DLK,0%
same,%Inh,DMPK2,0%
same,%Inh,DMPK,0%
same,%Inh,DRAK1,11%
same,%Inh,DRAK2,9%
same,%Inh,DYRK1A,2%
same,%Inh,DYRK1B; 1 µM,0%
same,%Inh,DYRK2,1%
same,%Inh,EGFR,0%
same,%Inh,EIF2AK1,0%
same,%Inh,EPHA1,7%
same,%Inh,EPHA2,0%
